Measured values reported in PubChem BioAssay (NCI).
The panel holds about 83,000 compounds, 20% with a hit somewhere; the sample as a whole holds those more often.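 Interpretation: 100, growth as untreated; towards 0, rising growth inhibition; 0, no net growth; 0 to -100, cell death. Compounds scoring below 10 were considered active.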 A number with no mark means an inactive call. Activity calls are given as the source filed them.

Legend:
Experiment in all cases: NCI-60 one-dose screen, 48 h (100 = growth as untreated, 0 = no growth, -100 = all killed)
Conditions in all cases: 10 µM unless noted
RPMI-8226 leukemia = system: RPMI-8226 leukemia
OVCAR-8 ovarian = system: OVCAR-8 ovarian
OVCAR-5 ovarian = system: OVCAR-5 ovarian
OVCAR-4 ovarian = system: OVCAR-4 ovarian
IGROV1 ovarian = system: IGROV1 ovarian
OVCAR-3 ovarian = system: OVCAR-3 ovarian
NCI/ADR-RES ovarian = system: NCI/ADR-RES ovarian
T-47D breast = system: T-47D breast
HS 578T breast = system: HS 578T breast

With `COC(=O)/C(CCC=C(C)C)=C1\[C@@H](OC(C)=O)C[C@@]2(C)[C@H]1CC(=O)[C@H]1[C@@]3(C)CC[C@H](NCc4ccccc4)[C@@H](C)[C@@H]3CC[C@@]12C` the growth (RPMI-8226 leukemia) was 49.5%, the growth (OVCAR-8 ovarian) was 92.4% and the growth (OVCAR-5 ovarian) was 95%. The growth (OVCAR-4 ovarian) was 80.7%, the growth (IGROV1 ovarian) was 73.4% and the growth (OVCAR-3 ovarian) was 89.2%. The growth (NCI/ADR-RES ovarian) was 88.3% and the growth (T-47D breast) was 92.3%.

`O=C1Nc2ccccc2/C1=C/c1ccc[nH]1` showed a growth (RPMI-8226 leukemia) of 97.6%, a growth (OVCAR-8 ovarian) of 92.8% and a growth (OVCAR-5 ovarian) of 78.7%. It also gave a growth (OVCAR-4 ovarian) of 29.8%, a growth (IGROV1 ovarian) of 49.7% and a growth (HS 578T breast) of 86.6%. For the same compound, the growth (NCI/ADR-RES ovarian) was 99.9% and the growth (T-47D breast) was -24.3% (active).

`O=C1Nc2ccccc2/C1=C/c1cccs1` showed a growth (RPMI-8226 leukemia) of 93.7%, a growth (OVCAR-8 ovarian) of 91.6% and a growth (OVCAR-5 ovarian) of 95.5%. For the same compound, the growth (OVCAR-4 ovarian) was 37%, the growth (IGROV1 ovarian) was 72% and the growth (OVCAR-3 ovarian) was 90.5%. The growth (NCI/ADR-RES ovarian) was 91.8% and the growth (T-47D breast) was -4.77% (active).

In the case of `COc1ccc2sc3c(NCCCN)nc4ccccc4c3c(=O)c2c1`, the growth (RPMI-8226 leukemia) is reported as -6.79% (active), the growth (OVCAR-8 ovarian) is reported as 0.199% (active) and the growth (OVCAR-5 ovarian) is reported as 82.8%. The growth (OVCAR-4 ovarian) was 34.5%, the growth (IGROV1 ovarian) was 58.6% and the growth (OVCAR-3 ovarian) was -22.4% (active). For the same compound, the growth (HS 578T breast) was 70.9%, the growth (NCI/ADR-RES ovarian) was 68.3% and the growth (T-47D breast) was -32.6% (active).
